The results in this text go back to paper PMC7819943, “Rice protein-binding microarrays: a tool to detect cis-acting elements near promoter regions in rice”.

The full ranking holds about 39,000 sequences; the median of “fluorescence intensity (a.u.)” is about 4,300, and the highest 2% start at about 39,000. The list comes from a sample in which the highest values are over-represented; it also holds similar and randomly drawn sequences.

For the test, the target named is T1, OsSMF1 (Oryza sativa, UniProt Q6ZLB0 1-436).
T1 sequence: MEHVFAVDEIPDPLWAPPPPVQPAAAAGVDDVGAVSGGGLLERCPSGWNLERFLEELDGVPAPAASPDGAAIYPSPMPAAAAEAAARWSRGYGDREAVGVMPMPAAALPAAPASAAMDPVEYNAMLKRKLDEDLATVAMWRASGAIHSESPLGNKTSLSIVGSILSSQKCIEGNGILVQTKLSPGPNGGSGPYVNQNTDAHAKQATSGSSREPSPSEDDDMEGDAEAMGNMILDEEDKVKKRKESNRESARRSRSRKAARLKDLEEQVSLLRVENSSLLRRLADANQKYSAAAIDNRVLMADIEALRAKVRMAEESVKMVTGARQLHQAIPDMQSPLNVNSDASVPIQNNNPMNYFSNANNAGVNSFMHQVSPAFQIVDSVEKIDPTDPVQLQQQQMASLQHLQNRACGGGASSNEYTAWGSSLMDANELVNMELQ
Kind of test: protein-binding microarray (RPBM); PBS, 2% BSA, 51.3 ng/ul salmon testes DNA, 50 uM zinc acetate, 200 nM TF, 25 C, 1 h; high values mean tight binding. The following applies: protein: recombinant; tags: N-terminal polyhistidine and DsRed monomer fusion (pET32a); chain copies: 2; label: CyDye5-dUTP incorporated in the synthesized complementary strand; 3' TTTTT single-stranded linker to array surface; dsDNA, one strand shown. A digest of the protocol: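 Ni–NTA purification followed expression in E. coli BL21-CodonPlus of transcription factors fused N-terminally to a polyhistidine tag and DsRed. At 200 nM in PBS with 2% BSA, salmon testes DNA and 50 µM zinc acetate, the protein was incubated for 1 h at 25 °C with a custom Agilent array that had been primer-extended with Cy5-dUTP and blocked with 2% BSA. After washing, the array was read on an Axon 4000B scanner. The binding signal is per-feature fluorescence intensity in arbitrary units.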
Take “GCGTGGTGCGTATCGTGCTCATCGCATCGGCCTCCGTATACGGAGTCACCTAGTGCAG”: the binding signal was 40000 fluorescence intensity (a.u.).

In the case of “GGGCCAAAACAAAGCCAGCGTGCAACCCTCGACAAAGCACCGGAGTCACCTAGTGCAG”, the binding signal was 4110 fluorescence intensity (a.u.).

Consider “ATGTTGACTCGTTTGCCTGTGTTCCTCTTGCTGCTATTCACGGAGTCACCTAGTGCAG”, for which the binding signal is 3230 fluorescence intensity (a.u.).

On to “CGGCACCACCAGTTGTCCGGCATGCGATGTGGTACCGAGACGGAGTCACCTAGTGCAG”, for which the binding signal was 49300 fluorescence intensity (a.u.).

“GCGGAGGTCGACCTTGGCGAGGTCGTCCACGTCCGGGTGCCGGAGTCACCTAGTGCAG”: the binding signal was 3340 fluorescence intensity (a.u.).

Take “GAAGCTGTCATCGCTGATGCGGCGAAGAGATCATCATCACCGGAGTCACCTAGTGCAG”: the binding signal is 4450 fluorescence intensity (a.u.).

Consider “GTGTTTATATAAGTGTTTGCATATGTACTATGTTTTAATACGGAGTCACCTAGTGCAG”, for which the binding signal is 3730 fluorescence intensity (a.u.).

Regarding “ACCATATGACTTATATATCTGTCGTCAGCTCATTTCTATGCGGAGTCACCTAGTGCAG”, the binding signal was 7290 fluorescence intensity (a.u.).

For “CGCGGTCGACCCACCGTCTGCCACGTCAGCTTGCTGCCCACGGAGTCACCTAGTGCAG”, the binding signal was 25600 fluorescence intensity (a.u.).

“ATATATTCTATGTGGTCTGCCCACACGCAAGCATGAGCTCCGGAGTCACCTAGTGCAG”: the binding signal is 3740 fluorescence intensity (a.u.).

Regarding “TTATTTTAGTGCCACGTAAGCGACACGTCGATGCCACATGCGGAGTCACCTAGTGCAG”, the binding signal is 23000 fluorescence intensity (a.u.).

As to “ATAAGTACGAATACTAAGTACGTGTGTGTTTGGAGGGTGTCGGAGTCACCTAGTGCAG”, the binding signal was 4340 fluorescence intensity (a.u.).

Turning to “TCCGCCGTCGCCGCTCCGTCCATCGCCCGCCGTCACCGCCCGGAGTCACCTAGTGCAG”, the binding signal is 4040 fluorescence intensity (a.u.).

In the case of “CGCCGCTGCCGCCAAACCGTCGGTGGAGAAGGCCTACCGGCGGAGTCACCTAGTGCAG”, the binding signal was 59200 fluorescence intensity (a.u.).

In the case of “CTAAACAAAGGATGAGGCTATGAGCACCCACCAACCATACCGGAGTCACCTAGTGCAG”, the binding signal is 34200 fluorescence intensity (a.u.).

Regarding “TACTTAAGTGCCAAGTGTCAAAGTGTGTGTGGTTTTCTGCCGGAGTCACCTAGTGCAG”, the binding signal is 4130 fluorescence intensity (a.u.).

With “TGAATCTATACACTCTTCTATTCAGATTCGTTGTACTATGCGGAGTCACCTAGTGCAG”, the binding signal was 3870 fluorescence intensity (a.u.).

Consider “TCCACCGTCTGCTACTGCTAGCGTGCTACTGTCTCGCTGACGGAGTCACCTAGTGCAG”, for which the binding signal was 3350 fluorescence intensity (a.u.).

For the sequence “CCCAATCCGAACGGGACAGCTGCCCACGTGCGACCCATGTCGGAGTCACCTAGTGCAG”, the binding signal is 4920 fluorescence intensity (a.u.).

“TTTCACCCGGGACTAAAGATCGCTATCTTTAGTCCCGGATCGGAGTCACCTAGTGCAG”: the binding signal is 52600 fluorescence intensity (a.u.).

Take “CAGCAGCAGCAGCAGCCGCCGCCTCCGTCCGTCCGTCCGTCGGAGTCACCTAGTGCAG”: the binding signal is 3230 fluorescence intensity (a.u.).

For “GACCAAGATGACAAAGATTACTATTATACTGATGATAACCCGGAGTCACCTAGTGCAG”, the binding signal was 34100 fluorescence intensity (a.u.).

Regarding “CTCTCAAAATATTCGGATGTAATTTTAGTCGCACAAACATCGGAGTCACCTAGTGCAG”, the binding signal is 39200 fluorescence intensity (a.u.).

Consider “TTTTATGTATGTATTCAAATATTTCGATGTGACGGAATTTCGGAGTCACCTAGTGCAG”, for which the binding signal is 4210 fluorescence intensity (a.u.).

On to “GGGCTGGGGAAAATGATCGACTACTTTTAACCATTTCAGTCGGAGTCACCTAGTGCAG”, for which the binding signal is 3420 fluorescence intensity (a.u.).

Consider “CTAACCACGCCCGCCACGTACGCCGCCTCTGGGACCCCGACGGAGTCACCTAGTGCAG”, for which the binding signal is 5440 fluorescence intensity (a.u.).

On to “ATAAAATTTTATGATATATAGATAATAATTTTACTTGCAACGGAGTCACCTAGTGCAG”, for which the binding signal was 4550 fluorescence intensity (a.u.).

In the case of “TGGTGCTGGTCCTCAACATGCATGTGCTATGGCAAGATCCCGGAGTCACCTAGTGCAG”, the binding signal was 42800 fluorescence intensity (a.u.).

On to “TATATAACCTAAAATGGAGGAAGTAGGAAATATGTAATTCCGGAGTCACCTAGTGCAG”, for which the binding signal is 4630 fluorescence intensity (a.u.).

As for “AAACTGAAGGGTATTTTCACAAAATTTCCTTTTCTTTCTCCGGAGTCACCTAGTGCAG”, the binding signal is 6620 fluorescence intensity (a.u.).

As for “ATATATTGACAAGGCAATGACATAGATAGCTAGACATATCCGGAGTCACCTAGTGCAG”, the binding signal is 3190 fluorescence intensity (a.u.).

As to “TCAATCTGGCGGGGTTTATTTGTGACCCTCGATCGGTCAACGGAGTCACCTAGTGCAG”, the binding signal was 4060 fluorescence intensity (a.u.).

For the sequence “GAGTTAGCAGTGTTGACCACGGTCAAGGTGCCACGTCATCCGGAGTCACCTAGTGCAG”, the binding signal was 43000 fluorescence intensity (a.u.).

For “GCAGTGGCTAAGCTTAAGCTCAGGTATGATGACTCGTTGGCGGAGTCACCTAGTGCAG”, the binding signal is 3610 fluorescence intensity (a.u.).

As for “TAAATTTTAATTTTCTGATTGGTATGCCACGTTAGTGAAACGGAGTCACCTAGTGCAG”, the binding signal is 3420 fluorescence intensity (a.u.).

For the sequence “GGTCGACCCACCGTCTGCCACGTCAGCTTGCTGCCCACCACGGAGTCACCTAGTGCAG”, the binding signal was 48400 fluorescence intensity (a.u.).

For “AGCTAGTACCTCACATGCATTCATCTTGCTTGCAATCCGTCGGAGTCACCTAGTGCAG”, the binding signal is 45100 fluorescence intensity (a.u.).

In the case of “CACTCCTCTGCTGCTCGTCGTCAATGCCATCCTCATCATGCGGAGTCACCTAGTGCAG”, the binding signal was 3330 fluorescence intensity (a.u.).

Consider “TGTGGGGTCCACGTAATGCCACGTCAGCGCAACCTAGGAACGGAGTCACCTAGTGCAG”, for which the binding signal was 37100 fluorescence intensity (a.u.).

Turning to “TGTCAAATCATGACGCAATTAGGCTCAGAAGATTCGTCTCCGGAGTCACCTAGTGCAG”, the binding signal is 4030 fluorescence intensity (a.u.).

For “ATAACCGCCCTAATTTACTTTAGCATACGTGGAGTACAAGCGGAGTCACCTAGTGCAG”, the binding signal is 6900 fluorescence intensity (a.u.).

As for “GGCTAGCGTACAGGTTAAAACGTGTCGGAATCGTCAGCGCCGGAGTCACCTAGTGCAG”, the binding signal was 4110 fluorescence intensity (a.u.).
